The source of these data is PubChem BioAssay.

SMILES strings stand for the structures. Active and inactive are the calls of the source.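 The calls were made as follows: active = inhibition above the hit cutoff set in the earlier primary screen (cut at about 27% in these data); inactive = the rest.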

In the assay the target is Protein phosphatase methylesterase 1 (Homo sapiens) (UniProt Q9Y570). Nature of the assay: human PME-1 methylesterase inhibition confirmation – biochemical, fluorescence polarization, FP-Rh probe, triplicate (AID 2171).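 Also: 0% = enzyme with DMSO and 100% = wells lacking PME-1.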 Conditions: recombinant PME-1, FP-Rh probe fluorescence polarization; at 5.9 µM; stronger effect = higher value.
Protein phosphatase methylesterase 1 (Homo sapiens), sequence (Q9Y570 whole entry, looked up): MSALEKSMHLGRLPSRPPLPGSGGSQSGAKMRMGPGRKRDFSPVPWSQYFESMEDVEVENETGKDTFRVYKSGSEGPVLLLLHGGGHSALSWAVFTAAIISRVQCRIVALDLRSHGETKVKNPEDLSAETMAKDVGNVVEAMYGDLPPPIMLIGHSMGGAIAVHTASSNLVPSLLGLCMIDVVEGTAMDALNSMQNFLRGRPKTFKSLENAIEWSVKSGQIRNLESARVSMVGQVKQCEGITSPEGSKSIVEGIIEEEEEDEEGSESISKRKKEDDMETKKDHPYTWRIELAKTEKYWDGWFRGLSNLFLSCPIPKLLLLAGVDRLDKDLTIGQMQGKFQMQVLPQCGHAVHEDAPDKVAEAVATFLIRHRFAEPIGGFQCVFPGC
As usually defined, the inhibition is the change of the read-out against control, counted positive when it falls. With `CCCOc1ccc([C@@H]2C3CN(C(=O)OCC)CC=C3C(C#N)=C(N)C2(C#N)C#N)cc1OC` (stereo not given in full), the inhibition was 53.6% (active). The result for `COc1cccc(C(=O)Oc2ccc(/C=N/Nc3ccc(C(=O)O)cc3)cc2OC)c1` reads 36.3% (active); that for `O=C(N/N=C/c1sc(N2CCOCC2)nc1-c1ccccc1)c1ccccc1O`, 51.2% (active). The result for `CC(C)Oc1ccc(CCC(=O)N/N=C/c2ccc3c(c2)OCO3)cc1` reads 4.01% (inactive); that for `O=C1NN(c2ccc(Cl)c(Cl)c2)C(=O)/C1=C/c1cccc(OC(=O)c2cccs2)c1`, 8.75% (inactive); that for `Brc1ccc(-c2ccc(C3Nc4cccc5cccc(c45)N3)o2)cc1`, 24.1% (inactive). Turning to `O=C(N/N=C\c1ccc(COc2ccc([N+](=O)[O-])cc2)o1)c1cccc(Cl)c1`, the inhibition was 9.99% (inactive). Under `CCCn1c(N)c(C(=O)CN(C)CC(=O)Nc2ccccc2CC)c(=O)[nH]c1=O` stands 20.4% (inactive). Consider `Cc1cc2nc3ccc(N(C)C)cc3nc2cc1N`, for which the inhibition was 20% (inactive). With `COc1cc(/C=C2\CCC/C(=C\c3ccc(O)c(OC)c3)C2=O)ccc1O`, the inhibition is 39.5% (active).

Consider `CCN(c1ccccc1)S(=O)(=O)c1ccc(OC)c(NC(=O)CNCCc2ccccc2)c1`, for which the inhibition is 19.9% (inactive).

On to `COC(=O)c1ccc(Cn2nnc3c(=O)[nH]c(C4CCN(S(=O)(=O)c5ccc(F)cc5)CC4)nc32)cc1`, for which the inhibition was 38% (active). Consider `Nc1c(C(=O)Nc2cccc(C(=O)O)c2)sc2nc3c(cc12)CCCC3`, for which the inhibition is 30.8% (active).

`N#C/C(=C/c1ccc(O)c(O)c1)c1nc2ccccc2[nH]1`: the inhibition was -30.6% (inactive). The result for `CCCOc1ccc(C2Nc3cccc4cccc(c34)N2)cc1` reads 38.3% (active). On to `O=C(c1cccs1)N1CCC(c2nc3c(nnn3Cc3ccccc3Cl)c(=O)[nH]2)CC1`, for which the inhibition is 25.4% (inactive).

In the case of `C=C(C)COc1ccc(-c2[nH]ncc2-c2ccc(OC)c(OC)c2)c(O)c1`, the inhibition was 22.1% (inactive). For the compound `COc1ccccc1NS(=O)(=O)c1cccc(-n2c(O)c(C=Nc3ccccc3C(=O)O)c3ccccc3c2=O)c1`, the inhibition was 85.7% (active). In the case of `CN1C(=O)NC(c2ccccc2[N+](=O)[O-])C2=C1CCCC2=O` (stereo not given), the inhibition was 51.5% (active). The result for `COc1cc2c(cc1OC)CN(C(=O)c1ccc3[nH]c(C)c(C)c3c1)CC2` reads 38.8% (active); that for `O=C(CNc1ccccc1)N/N=C/c1c(O)ccc2ccccc12`, 17.1% (inactive).

For `Cc1cc(N)ccc1N1CCCC1`, the inhibition is 7.13% (inactive). Consider `Cc1ccc(NCC(O)C(O)C(O)CO)c(N=Nc2ccccc2)c1C` (stereo not given), for which the inhibition was 50.7% (active). The result for `Cc1onc(NC(=O)NC(=O)c2c(Cl)cccc2Cl)c1Br` reads 17.4% (inactive); that for `Nc1[nH]n(-c2ccccc2)c(=O)c1N=Nc1ccc2ncsc2c1`, 31.1% (active).
